This is a sample that favours compounds with a hit; in the whole collection about 19% have one here.
TDP1 cell noCPT: qHTS for Inhibitors of human tyrosyl-DNA phosphodiesterase 1 (TDP1): qHTS in cells in absence of CPT. DT40 Tdp1-/- hTDP1 cells, no CPT, ATP luminescence, 48 h. Potency, µM (highest dose often 46.2 µM), hits mostly inhibitors. actives 15% (n = 420,000). AID 686978, 2013; further: nearly all actives have a fitted effect of over 55% in size
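Compound effects on proliferation are scored in DT40 Tdp1-/-;hTDP1 cells in the absence of CPT. ATP levels (CellTiter-Glo luminescence) are recorded after a ≥48 hr, 37 °C incubation.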
HT1080NT lethal: kills 2HG-producing HT-1080-NT fibrosarcoma cells; HT-1080-NT fibrosarcoma viability, CellTiter-Glo ATP luminescence, 48 h; Potency, µM (top dose mostly 46.1 µM), most hits filed as cytotoxic; actives 1.6% (n = 360,000);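 further: NT is the 2HG producing partner of a matched IDH1 knockdown line; nearly all actives have a fitted effect of over 55% in size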
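750 cells/well, RPMI + 5% FBS; 2 h settle, compound pin-transfer, 48 h at 37 degrees C. CellTiter-Glo 10 min RT, luminescence. Normalized to DMSO and media-only wells.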
HT1080 IDH1KD tx: HT-1080 IDH1 knockdown cell toxicity (counter line); HT-1080 IDH1 knockdown viability, ATP luminescence, 48 h; Potency, µM (series often up to 46.1 µM), most hits filed as cytotoxic; actives 2% (n = 360,000)
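Viability of IDH1-knockdown HT-1080 fibrosarcoma cells was assessed by CellTiter-Glo after 48 h at 37 °C with titrated compound; concentration-effect curves were classified by fit quality and response size.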
IL-1B inflam inh: inhibitors of inflammasome signaling (IL-1 beta secretion). actives 4.7% (n = 360,000). activity change, % at 57.5 µM. THP-1 LPS/ATP IL-1B secretion, AlphaLISA, 16 h; active compounds read low; in the data active means activity change below about -50%; inconclusive means mostly about -30% to -49%
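Secreted IL-1B measured by AlphaLISA bead assay after 16 h compound exposure of THP-1 cells; compounds (final up to 57.5 uM) added 1 h before LPS (250 ng/mL) and ATP (1.25 mM) stimulation; lower signal means less secretion.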
DT40 TDP1 CPT: DT40-hTDP1 cell growth loss with CPT. chicken DT40 Tdp1-/-;hTDP1 cells + 20 nM CPT, ATP luminescence, 48 h. AID 686979. actives 12% (n = 420,000). Potency, µM (titrated, usually from 46.2 µM), usual class: inhibitors; further: nearly all actives have a fitted effect of over 55% in size
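Chicken DT40 Tdp1-/- cells stably complemented with human TDP1 were seeded at 400 cells/well in medium containing 20 nM camptothecin, exposed to pin-transferred compounds, and grown at 37 °C for at least 48 hr. Viability was read as ATP luminescence.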
Each line names hits and unclear results; the compound was inactive in the other large screens. Unless noted, the call rests on the fitted dose curve; in most records, active means well fitted curve in the direction sought with a large enough effect; inconclusive means small, poorly fitted or top-dose-only effect, or another doubt; inactive means no such curve, though single readings can be large; an effect the other way counts as inactive or inconclusive.

O=C(Nc1nc(-c2ccc3c(c2)OCCO3)cs1)C1CCCC1	TDP1 cell noCPT inconclusive, DT40 TDP1 CPT inconclusive
CCN(C(=O)CN1C(=O)/C(=C/c2ccccc2)SC1=S)C1CCS(=O)(=O)C1 (configuration not stated)	TDP1 cell noCPT inconclusive, DT40 TDP1 CPT 23.1µM
CCCSc1nnc2c(n1)OC(c1ccc(Br)s1)Nc1ccccc1-2 (configuration not stated)	none (no result: HT1080NT lethal, HT1080 IDH1KD tx, IL-1B inflam inh)
CCOC(=O)Cn1nnc2c(sc3nc4c(c(-c5ccccc5)c32)CCC4)c1=O	TDP1 cell noCPT 16µM, DT40 TDP1 CPT 21µM
CCOc1cc(CNc2ccc(S(N)(=O)=O)cc2)cc(Cl)c1OC	TDP1 cell noCPT inconclusive, DT40 TDP1 CPT inconclusive
CC1(C(=O)NS(=O)(=O)Cc2ccccc2C(F)(F)F)CCN1C(=O)Cc1cccs1 (configuration not stated)	DT40 TDP1 CPT inconclusive
Cc1ccc(CN2CCSc3ccc(C(=O)Nc4ccc(Cl)cc4)cc32)cc1	TDP1 cell noCPT inconclusive, DT40 TDP1 CPT 23µM (no result: HT1080NT lethal, HT1080 IDH1KD tx, IL-1B inflam inh)
Cc1nc(Nc2cccc(O)c2)c2oc3ccccc3c2n1	TDP1 cell noCPT 13µM, DT40 TDP1 CPT inconclusive
CCOc1ccc(-c2nnc(-c3ccco3)o2)cc1OCC	TDP1 cell noCPT inconclusive, IL-1B inflam inh inconclusive, DT40 TDP1 CPT inconclusive
COc1ccc(NC(=O)CSc2ccc3nnc(-c4cccnc4)n3n2)c(OC)c1	none
CCCCCCCCN1C(=O)[C@H](CC(=O)NCc2ccc(C)o2)C[C@@]2(C(=O)OCC)CCC=C12	TDP1 cell noCPT 16.4µM, HT1080NT lethal inconclusive, HT1080 IDH1KD tx inconclusive, DT40 TDP1 CPT inconclusive (no result: IL-1B inflam inh)
CC(NC(=O)c1ccc(C(=O)c2ccccc2)cc1)c1ccc(S(N)(=O)=O)cc1 (configuration not stated)	TDP1 cell noCPT inconclusive, IL-1B inflam inh -52.3
O=C(Nc1cccc(F)c1)C1CCCN(S(=O)(=O)c2cccc3cccnc23)C1 (configuration not stated)	TDP1 cell noCPT 23µM, DT40 TDP1 CPT 18µM
Cc1ccn2c(NC(=O)c3ccco3)c(-c3ccccc3)nc2c1	none
NCCCC[C@H]1CN=C(N)N1CC1CCCCC1	none
CCOC(=O)c1c(NC(=S)Nc2ccc(Cl)cc2)sc2c1CCN(C)C2	TDP1 cell noCPT inconclusive, DT40 TDP1 CPT 16.4µM
COc1ccc(NC(=O)CN2C(=O)NC(CC(C)C)C2=O)cc1S(=O)(=O)N1CCOCC1 (configuration not stated)	none
C/C(=N\NC(=S)NC1CCCCC1)c1ccccc1	TDP1 cell noCPT 29µM, DT40 TDP1 CPT inconclusive
Cc1ccc(-n2nc(CN3CCOCC3)c(-c3ccccc3)c2N)cc1Cl	TDP1 cell noCPT 21µM, DT40 TDP1 CPT 29µM
CC(C)NC(=O)N(C)C[C@H]1OCCCC[C@H](C)Oc2ccc(NS(=O)(=O)c3ccccc3)cc2C(=O)N([C@H](C)CO)C[C@H]1C	none
O=C(CN1C(=O)NC2(CCCC2)C1=O)NCc1cccc(Cl)c1	IL-1B inflam inh -59
COc1cccc(CN(C)C(=O)c2cc(COc3ccc(-n4cncn4)cc3)on2)c1	TDP1 cell noCPT 18.4µM, DT40 TDP1 CPT 20.6µM
O=C1C2C3c4ccccc4C(c4ccccc43)[C@@H]2c2nc3ccccc3n21 (some centres not stated)	TDP1 cell noCPT 10µM, DT40 TDP1 CPT 12µM
COc1ccc(C(CCN2CCN(c3ccccc3)CC2)c2c(O)cc(OC)cc2OC)cc1 (configuration not stated)	TDP1 cell noCPT 20.6µM, DT40 TDP1 CPT 16.4µM
Cc1nc2cc(NC(=O)c3ccc([N+](=O)[O-])s3)ccc2s1	TDP1 cell noCPT 5.2µM, DT40 TDP1 CPT 2.9µM
Cc1ccc(-c2cc(C(=O)N3CCCCC3)c3ccccc3n2)cc1C	TDP1 cell noCPT 23µM, DT40 TDP1 CPT 16µM
O=C(CCN1CCOCC1)Nc1ccc(Cl)cc1	none
O=S(=O)(N/N=C\c1c(F)cccc1Cl)c1ccc(Cl)cc1	TDP1 cell noCPT inconclusive, DT40 TDP1 CPT 13µM
COC(=O)c1cnc(Nc2nc(C(N)Cc3ccc(OC)cc3)cs2)nc1C(F)(F)F (configuration not stated)	TDP1 cell noCPT inconclusive, HT1080NT lethal 23µM, HT1080 IDH1KD tx inconclusive, DT40 TDP1 CPT inconclusive (no result: IL-1B inflam inh)
CCOC(=O)c1c(NC(=O)Cc2ccccc2)sc2c1CC(C)(C)NC2(C)C	TDP1 cell noCPT inconclusive, DT40 TDP1 CPT inconclusive
Cc1c(C(=O)NCCc2cccnc2)cnn1-c1ncc2c(n1)-c1ccccc1CC2	TDP1 cell noCPT inconclusive (no result: HT1080NT lethal, HT1080 IDH1KD tx, IL-1B inflam inh)
Cc1cccc(C)c1NC(=O)CSc1nnc(-c2cccnc2)o1	TDP1 cell noCPT inconclusive
CSCCC(c1nc2ccccc2[nH]1)n1c(=O)c(-c2ccco2)nc2ccccc21 (configuration not stated)	TDP1 cell noCPT 23.1µM, IL-1B inflam inh inconclusive, DT40 TDP1 CPT 11.6µM
O=C(C[n+]1cccc2cc(Cl)ccc21)c1cccc([N+](=O)[O-])c1	TDP1 cell noCPT inconclusive (no result: HT1080NT lethal, HT1080 IDH1KD tx, IL-1B inflam inh)
Cc1cc(OCC(O)CN2CCc3ccccc3C2)ccc1Cl (configuration not stated)	TDP1 cell noCPT inconclusive, HT1080NT lethal inconclusive, HT1080 IDH1KD tx inconclusive, IL-1B inflam inh -62
Cc1ccc2cccc(Oc3ncnc4scc(-c5ccccc5)c34)c2n1	TDP1 cell noCPT inconclusive, HT1080NT lethal inconclusive, HT1080 IDH1KD tx inconclusive, DT40 TDP1 CPT inconclusive
COc1ccc(NC(=O)N2CCC(C(=O)c3ccc(F)cc3)CC2)cc1	TDP1 cell noCPT inconclusive, DT40 TDP1 CPT inconclusive
CCN(CC)CCC(c1ccc(OC)cc1)c1c(O)cc(OC)cc1OC (configuration not stated)	TDP1 cell noCPT inconclusive, DT40 TDP1 CPT 20.6µM
COc1cc(/C=C(/C#N)c2nc3ccccc3c(=O)[nH]2)ccc1O	none
COc1ccccc1C(CNC(=O)CNC(=O)c1ccc(C)c(C)c1)N1CCCC1 (configuration not stated)	none
CCCOc1ccc(CCc2n[nH]c(=S)n2-c2ccccc2)cc1	TDP1 cell noCPT 16µM, DT40 TDP1 CPT inconclusive
Cc1ccccc1C(=O)N1CCN(c2ccc(NC(=O)c3ccco3)cc2Cl)CC1	TDP1 cell noCPT 9.2µM, HT1080NT lethal inconclusive, HT1080 IDH1KD tx inconclusive, IL-1B inflam inh -89, DT40 TDP1 CPT 15µM
CC1CN(S(=O)(=O)c2cccc(C(=O)OCC(=O)c3cccs3)c2)CC(C)O1 (configuration not stated)	none
CN(CC(=O)Nc1cccc(F)c1)C(=O)c1cn(-c2ccccc2)nc1-c1ccc(Cl)cc1	TDP1 cell noCPT inconclusive, HT1080NT lethal 21µM, HT1080 IDH1KD tx inconclusive, IL-1B inflam inh -60, DT40 TDP1 CPT inconclusive
OC(c1cccc(Cl)c1)c1ncc(-c2ccc3ccccc3c2)[nH]1 (configuration not stated)	TDP1 cell noCPT inconclusive, HT1080 IDH1KD tx inconclusive, DT40 TDP1 CPT inconclusive
O=C(Cc1ccc(Br)cc1)OCC(=O)N1CCc2ccccc2C1	none
CCN1C(=O)c2cccc3c(S(=O)(=O)N(C(=O)c4ccncc4)c4ccc(OC)cc4)ccc1c23	TDP1 cell noCPT inconclusive, DT40 TDP1 CPT inconclusive
Cc1nc2ccc(NC(=O)Cc3ccccc3F)cc2s1	TDP1 cell noCPT inconclusive
CSc1nc(SCC(=O)O)c2sc3nc(-c4ccccc4)c4c(c3c2n1)CCC4	TDP1 cell noCPT inconclusive
